# Assay results reported in PubChem BioAssay AID1259418 (Broad Institute, 2018).
# The campaign covered roughly 3,400 compounds. About 840 (25%) were called active. About 11% were inconclusive and are not listed.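 How the source made its calls: active means fitted half-maximal concentration of signal decrease at or below twice the sample's top tested concentration; inconclusive means flat curve between -70 and -30 percent, or poor fit; inactive means flat within 30 percent, signal rise, or potency above limit.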 A selection follows. Results with a measured potency or affinity are listed apart.
# Experiment: T. gondii growth inhibition with IFN-gamma, dose response, cell-based, ME49Luc, HeLa, luciferase, 72 h (AID 1259418)
# Conditions: T. gondii ME49Luc in IFN-y HeLa, stronger effect = lower value, -100% = high-dose IFN-γ control wells; at 19.5 µM unless noted
row,Compound,max activity
1,O=C(Cn1c(=O)c(S(=O)(=O)c2ccccc2)cc2ccccc21)NC1CCCCC1,2.73% (inactive)
2,Fc1ccc(CSc2nc(NCc3ccco3)c3ccccc3n2)cc1,-10.7% [at 2.6 µM] (inactive)
3,Cc1nc(-c2cc(S(=O)(=O)N3CCC(Cc4ccccc4)CC3)c(C)s2)sc1C,9.1% [at 0.16 µM] (inactive)
4,CCOc1ccccc1-c1nc(CSc2nc3c(c(=O)[nH]2)CN(CCOC)CC3)c(C)o1,20.2% [at 10 µM] (inactive)
5,CCc1nc(OCC(=O)Nc2ccccc2F)c2ccccc2n1,12.8% [at 10 µM] (inactive)
6,COc1ccc(NC(=O)CN2CCC3(CC2)N=C(c2cccc(F)c2)C(=O)N3)cc1Cl,18.3% [at 5 µM] (inactive)
7,Cc1ccc(CSC2=Nc3ccccc3C3=NC(CC(=O)NC4CCCCC4)C(=O)N23)c(C)c1 (stereo not drawn),15.1% [at 5 µM] (inactive)
8,O=C(CN1CCC2(CC1)N=C(c1ccc(F)cc1)C(=O)N2)Nc1ccccc1C(F)(F)F,7.82% [at 10 µM] (inactive)
9,O=C(COc1ccccc1Cl)Nc1cncc(-c2nc3ccccc3o2)c1,-6.28% [at 2.6 µM] (inactive)
10,COc1cccc(N(Cc2nc(-c3ccccc3)oc2C)S(=O)(=O)c2ccccc2)c1,-4.33% (inactive)
11,COc1ccc(N(Cc2nc(-c3cccc(C)c3)oc2C)S(=O)(=O)c2ccc(C)cc2)cc1,-7.34% [at 1.35 µM] (inactive)
12,COc1ccc(N(Cc2nc(-c3cccc(Cl)c3)oc2C)S(=O)(=O)c2ccc(OC)cc2)cc1,-8.48% [at 2.6 µM] (inactive)
13,COc1cccc(N(Cc2nc(-c3cccc(Cl)c3)oc2C)S(=O)(=O)c2ccccc2)c1,9.67% [at 0.68 µM] (inactive)
14,COc1ccc(N(Cc2nc(-c3cccc(C)c3)oc2C)S(=O)(=O)c2ccc(OC)cc2)cc1,-8.14% [at 0.35 µM] (inactive)
15,COc1ccc(CC(=O)N2CCC3(CC2)Nc2cc(F)ccc2-n2cccc23)cc1OC,6.12% [at 2.6 µM] (inactive)
16,COc1ccc(-c2nc3c(s2)CN(S(=O)(=O)c2ccc(C(C)C)cc2)CC3)cc1,10.1% [at 0.16 µM] (inactive)
17,CCCN1CCc2nc(SCc3nc(-c4ccc(OCC)c(OC)c4)oc3C)[nH]c(=O)c2C1,28.6% [at 0.16 µM] (inactive)
18,Cc1ccc(-c2coc(-c3ccc(NC(=O)Nc4ccc(F)cc4)cc3)n2)cc1,8.43% [at 10 µM] (inactive)
19,Cc1c(-c2n[nH]c(=S)n2-c2ccccc2)sc2nc3n(c(=O)c12)CCC3,-9.68% [at 0.16 µM] (inactive)
20,CCc1cccc(NC(=O)COc2nc(CC)nc3ccccc23)c1,-10.7% [at 10 µM] (inactive)
21,Cn1c(=O)c(C(=O)Nc2ccccc2)cc2cccnc21,14.2% [at 2.6 µM] (inactive)
22,Cc1nc(OCC(=O)NCc2ccccc2)c2ccccc2n1,19.6% [at 0.16 µM] (inactive)
23,Cn1cccc1C(=O)Nc1ccc2c(c1)CCC(=O)N2,85.5% (inactive)
24,CCc1nc(OCC(=O)Nc2ccccc2Cl)c2ccccc2n1,-7.29% [at 1.35 µM] (inactive)

row,Compound,max activity
1,Cc1nc(C)c(C(=O)N2CCCC2c2nc(-c3ccc(F)cc3F)no2)s1 (stereo not drawn),25.6% [at 10 µM] (inactive)
2,CCc1nc(OCC(=O)Nc2c(C)cc(C)cc2C)c2ccccc2n1,7.02% [at 2.6 µM] (inactive)
3,CN1C(=O)c2cc(NC(=O)Cc3cccs3)ccc2OC[C@H]2O[C@@H](CC(=O)NCc3ccc(-c4ccccc4)cc3)CC[C@@H]21,-7.79% [at 1.2 µM] (inactive)
4,Cc1ccc(CNC(=O)Nc2ccc(-c3nc(-c4ccccc4)co3)cc2)cc1,90.3% [at 10 µM] (inactive)
5,Cc1oc(-c2ccccc2)nc1Cn1nnc(-c2nc(-c3ccccc3Br)no2)c1C,-8.57% [at 0.35 µM] (inactive)
6,CC(=O)O[C@H]1C[C@@H](OC(C)=O)C(C)(C)C2C[C@@H](OC(C)=O)[C@@]3(C)C4=CC(=O)O[C@@H](c5ccoc5)[C@]4(C)CCC3[C@]21C (stereo partly drawn),-9.83% [at 5 µM] (inactive)
7,Cc1ccc(CNC(=O)Nc2ccc(-c3nc(-c4ccc(C)cc4C)co3)cc2)cc1,14.7% [at 0.16 µM] (inactive)
8,CCCCC(=O)Nc1ccc(-c2nc(-c3cc(C)ccc3C)co2)cc1,-7.17% [at 5 µM] (inactive)
9,N#Cc1ccc(-c2ccc([C@H]3[C@@H](CO)N4C(=O)CNC[C@@H]34)cc2)cc1,52.5% (inactive)
10,O=C1CNC[C@@H]2[C@H](c3ccc(C#Cc4cccnc4)cc3)[C@@H](CO)N12,42.6% (inactive)
11,O=C1CNC[C@@H]2[C@H](c3ccc(C#Cc4cccnc4)cc3)[C@H](CO)N12,36.8% (inactive)
12,O=C1CC2C(CCN2Cc2ccc(F)cc2)N1CCN1CCOCC1 (stereo not drawn),15.6% [at 10 µM] (inactive)
13,Cc1ccc(-c2coc(-c3ccc(NC(=O)c4sccc4C)cc3)n2)c(C)c1,14.5% (inactive)
14,COC[C@H](N)C(=O)N1CCC(Cc2nnc(SC)n2C)CC1,32.3% (inactive)
15,Cc1nc(Cn2cnc(-c3nc(C(=O)NCc4cc(F)cc(F)c4)c4ccccn34)c2)cs1,-10.1% (inactive)
16,Cc1ccc(C)c(-c2coc(-c3ccc(NC(=O)Nc4cccc(F)c4)cc3)n2)c1,9.94% [at 2.6 µM] (inactive)
17,CC(C)Oc1ccc(NC(=O)c2nc3c(n2C(C)C)CCN(C(=O)c2ccccc2)C3)cc1,-6.92% [at 2.6 µM] (inactive)
18,Cc1ccc(-c2nc(Cn3nnc(-c4nc(-c5cccc(C(F)(F)F)c5)no4)c3C)c(C)o2)cc1,13.1% (inactive)
19,CCOC(=O)CSC1=Nc2ccccc2C2=NC(CC(=O)NCc3ccccc3OC)C(=O)N12 (stereo not drawn),-7.6% [at 0.68 µM] (inactive)
20,Cc1cccc(-c2nc(Cn3nnc(-c4nc(-c5cccnc5)no4)c3C)c(C)o2)c1,-5.69% [at 2.6 µM] (inactive)
21,O=C(Nc1ccc(-c2nc(-c3ccccc3)co2)cc1)c1ccc(F)cc1,21.2% [at 1.35 µM] (inactive)
22,Cc1ccc(-c2coc(-c3ccc(NC(=O)c4cccc(F)c4)cc3)n2)cc1,42.3% (inactive)
23,O=C(Nc1ccc(-c2nc(-c3ccccc3)co2)cc1)c1ccc(Cl)cc1,21.8% [at 5 µM] (inactive)
24,O=C(Nc1ccc(-c2nc(-c3ccccc3)co2)cc1)c1ccccc1,74.5% (inactive)
